Compound activity as filed in PubChem.
EPAC2 antagonist – antagonists of human EPAC2; Q8WZA2; EPAC2 GEF exchange of Rap1B-BODIPY-GDP, fluorescence; Potency, µM (series often up to 114 µM), inactives show at the highest dose activity, negative = inhibition, actives largely listed as inhibitors; 360,000 tested, 0.18% active; AID 720708; also: % is scaled to controls: 0 for no effect and ±100 for the full control effect; nearly all actives have a fitted effect of over 45% in size
USP1-UAF1 inh – USP1/UAF1 (human) deubiquitinase inhibition; AID 743255; 390,000 tested, 0.23% active; O94782; recombinant USP1/UAF1, Ub-Rhodamine cleavage fluorescence; Potency, µM (highest dose often 57.1 µM), for inactives: top-dose activity change, negative = inhibition, actives largely listed as inhibitors; also: % is scaled to controls: 0 for no effect and ±100 for the full control effect; nearly all actives have a fitted effect of over 60% in size
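USP1/UAF1 complex at 1 nM was preincubated with compound for 15 min at room temperature, then Ub-Rho substrate (150nM final) was added. Fluorescence (480/540 nm) was read kinetically, 6 reads every 60 seconds.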
ALOX12 inh – ALOX12 (human) lipoxygenase inhibition. P18054. purified 12hLO, xylenol orange hydroperoxide absorbance. Potency, µM (series often up to 108 µM), without a hit: top-dose activity change, negative = inhibition, most hits filed as inhibitors. 580,000 tested, 1.1% active. AID 1671190; also: % is scaled to controls: 0 for no effect and ±100 for the full control effect
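Purified human 12hLO at 150 nM in 25 mM Hepes, 0.01% Triton X-100, pH 7.0, preincubated 15 min at room temperature with compound. Reaction started with 40 uM arachidonic acid, 30 min at room temperature. Hydroperoxide measured by Fe-xylenol orange, 573/405 nm absorbance ratio.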
EPAC2 agonist – activates human EPAC2 exchange factor; Q8WZA2; EPAC2 activation, biochemical qHTS; response scale: 100% = 6.5 mM cAMP response; Potency, µM (doses to about 154 µM), without a hit: at the highest dose activation, hits mostly activators; 360,000 tested, 0.079% active; AID 720711; also: nearly all actives have a fitted effect of over 50% in size
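Each well held 100 nM EPAC2, 250 nM RAP1B-BODIPY-GDP and 50 uM GDP. Fluorescence, read at 5-min intervals to 30 min, was referenced to a 6.5 mM cAMP positive control.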
EPAC1 antag – blocks human EPAC1 exchange factor; 360,000 tested, 0.14% active; Potency, µM (doses to about 115 µM), inactives show top-dose activity change, negative = inhibition, usual class: inhibitors; AID 720709; O95398; EPAC1 GEF assay, Rap1b-BODIPY-GDP exchange fluorescence;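 also: plate controls were vehicle for no effect and positive control for full effect; nearly all actives have a fitted effect of over 50% in size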
EPAC1 agonist – agonists of human EPAC1; EPAC1 agonist qHTS, biochemical assay; response scale: 100% = response to 6.5 mM cAMP; O95398; Potency, µM (doses to about 154 µM), for the others: at the highest dose activation, usual class: activators; 360,000 tested, 0.073% active; also: nearly all actives have a fitted effect of over 60% in size
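Nucleotide exchange by EPAC1 (100 nM) on Rap1B–BODIPY-GDP (250 nM) in the presence of 50 uM GDP is tracked fluorescently at 480/540 nm over 30 min. Signals are normalized to a 6.5 mM cAMP control.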
Active calls of the source: *; ! = a repeat was not active. A selection: hits, their analogues and other compounds. The true share with any hit is near 1.3%. Calls follow the shape of the dose curve; as a rule, active = well fitted curve in the direction sought with a large enough effect; inconclusive = small, poorly fitted or top-dose-only effect, or another doubt; inactive = no such curve, though single readings can be large; an effect the other way counts as inactive or inconclusive. Potency is read from the fitted curve at half-maximal effect.

Screening O=C(CCN1CCN(c2ccccc2)CC1)N/N=C/c1ccc(O)c(O)c1O returned EPAC2 antagonist 1%, USP1-UAF1 inh -23%, ALOX12 inh inconclusive, EPAC2 agonist 5%, EPAC1 antag 79µM* and EPAC1 agonist 6%.
`COC(=O)c1ccc(/C=C/c2nc3ccc(OC)cc3s2)cc1` gave ALOX12 inh -46%.
Screening O=C(Cn1cc(C(F)(F)F)cc(Cl)c1=O)Nc1cc(C(F)(F)F)ccc1Cl returned ALOX12 inh -13%.
`COc1ccccc1N1CCN(C(=O)C(C)[C@@H]2CCc3c(C)cc(OCCN4CCOCC4)c(C)c3C2)CC1` (some centres undefined) gave ALOX12 inh -14%.
`CC(=O)N1C(=O)/C(=C2\SC(=S)N(c3c(C)n(C)n(-c4ccccc4)c3=O)C2=O)c2ccccc21` gave EPAC2 antagonist 2%, USP1-UAF1 inh inconclusive, ALOX12 inh inconclusive, EPAC2 agonist 14%, EPAC1 antag -9% and EPAC1 agonist 1%.
Screening COc1ccc(OCc2nnc(SCC(=O)NC3CC3)n2C)cc1 returned EPAC2 antagonist -3%, USP1-UAF1 inh 1%, ALOX12 inh 0%, EPAC2 agonist 8%, EPAC1 antag -20% and EPAC1 agonist -2%.
For CC(CCc1ccc(O)cc1)NCCc1ccc(O)c(O)c1 (centres undefined) the results were EPAC2 antagonist -8%, USP1-UAF1 inh 11%, ALOX12 inh 1.4µM*!, EPAC2 agonist 0%, EPAC1 antag -1% and EPAC1 agonist 0%.
Screening CCN(CC)c1ccc(/C=N/N2CC(=O)NC2=S)cc1 returned EPAC2 antagonist 6%, USP1-UAF1 inh -19%, ALOX12 inh 3.5µM*, EPAC2 agonist 12%, EPAC1 antag 17% and EPAC1 agonist 3%.
`O=S(=O)(O)c1ccc(N=NNc2ccc(Br)cc2)cc1` gave EPAC2 antagonist 45µM*, USP1-UAF1 inh -19%, ALOX12 inh 0%, EPAC2 agonist -4%, EPAC1 antag -8% and EPAC1 agonist -10%.
For O=C(C1=C(O)C(=O)N(CCN2CCOCC2)C1c1cccc(O)c1)c1cc2ccccc2o1 (centres undefined) the results were EPAC2 antagonist 8%, USP1-UAF1 inh -6%, ALOX12 inh -27%, EPAC2 agonist 21%, EPAC1 antag -2% and EPAC1 agonist 7%.
For COc1cc2c3nnc(-c4ccc(F)cc4)c-3cn(Cc3ccccc3)c2cc1OC the results were EPAC2 antagonist 29%, USP1-UAF1 inh 32µM*, ALOX12 inh inconclusive, EPAC2 agonist -1%, EPAC1 antag 47% and EPAC1 agonist -24%.
`CCCCn1c(-c2csc(CC)c2)n[nH]c1=S` gave EPAC2 antagonist -7%, USP1-UAF1 inh -18%, ALOX12 inh 50µM*, EPAC2 agonist 3%, EPAC1 antag 0% and EPAC1 agonist 0%.
For Cc1ccc(/C=C2/SC(=S)N(c3ccc(S(=O)(=O)Nc4nccs4)cc3)C2=O)cc1 the results were EPAC2 antagonist -11%, USP1-UAF1 inh inconclusive, ALOX12 inh 214%, EPAC2 agonist 4%, EPAC1 antag inconclusive and EPAC1 agonist 9%.
Screening CCc1cccc(CC)c1N1C(=O)C2=C(SCCCS2)C1=O returned EPAC2 antagonist -7%, USP1-UAF1 inh inconclusive, ALOX12 inh -4%, EPAC2 agonist 112µM*, EPAC1 antag -2% and EPAC1 agonist 100µM*.
`CC(=O)NC(C)c1ccc(Cl)c(Cl)c1` (centres undefined) gave EPAC2 antagonist 16%, USP1-UAF1 inh -9%, ALOX12 inh 1%, EPAC2 agonist 2%, EPAC1 antag 17% and EPAC1 agonist -3%.
Screening CCOc1ccc(S(=O)(=O)N(C(=O)c2ccco2)c2cc3sc(=O)oc3c3ccccc23)cc1 returned EPAC2 antagonist 7%, USP1-UAF1 inh -21%, ALOX12 inh 32µM*, EPAC2 agonist 0%, EPAC1 antag -1% and EPAC1 agonist -3%.
For S=C(NC(=NC=C(Cl)Cl)c1ccc(Cl)cc1)Nc1ccc(Cl)cc1 the results were ALOX12 inh 20µM*.
Screening Cc1ccc(-n2nnc(C(=O)Nc3nccs3)c2C(C)C)cc1 returned ALOX12 inh -9%.
For COc1cccc2c1NC(C(=O)O)C1CC=CC21 (centres undefined) the results were EPAC2 antagonist 15%, USP1-UAF1 inh 25µM*, EPAC2 agonist 4%, EPAC1 antag inconclusive and EPAC1 agonist 1%.
`O=C1Nc2ccccc2N=C(c2ccccc2)C1N1CCOCC1` (centres undefined) gave EPAC2 antagonist 9%, USP1-UAF1 inh -16%, ALOX12 inh -17%, EPAC2 agonist 2%, EPAC1 antag 9% and EPAC1 agonist -3%.
For O=c1[nH]c(=S)[nH]c2c1C(c1ccc(Br)cc1)c1c([nH]c(=S)[nH]c1=O)O2 the results were EPAC2 antagonist 1%, USP1-UAF1 inh inconclusive, ALOX12 inh 5µM*, EPAC2 agonist 3%, EPAC1 antag 35µM* and EPAC1 agonist -7%.
Screening N#Cc1c(-c2ccccc2)nc(SCC(=O)N2c3ccccc3Sc3ccccc32)[nH]c1=O returned EPAC2 antagonist 8.9µM*, USP1-UAF1 inh 32µM*, ALOX12 inh inconclusive, EPAC2 agonist 2%, EPAC1 antag 79µM* and EPAC1 agonist 9%.
